In PubChem BioAssay (NCI):
The panel holds about 83,000 compounds, 20% with a hit somewhere; the sample as a whole holds those more often.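 The endpoint reported here, percent growth, reads 100 for growth as untreated, 0 for no net growth and -100 for all cells dead.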 Values without a mark were called inactive. Activity calls are given as the source filed them. How the source made its calls: active means growth percent below 10; inactive means the rest.

Experiments:
Assay in all cases: NCI-60 one-dose screen, 48 h (100 = growth as untreated, 0 = no growth, -100 = all killed)
[1] = tested on: HCT-15 colon; details: 10 µM unless noted
[2] = tested on: HT29 colon; details: 10 µM unless noted
[3] = tested on: SNB-75 CNS; details: 10 µM unless noted
[4] = tested on: SNB-19 CNS; details: 10 µM unless noted
[5] = tested on: U251 CNS; details: 10 µM unless noted
[6] = tested on: PC-3 prostate; details: 10 µM unless noted
[7] = tested on: SK-MEL-5 melanoma; details: 10 µM unless noted
[8] = tested on: UACC-62 melanoma; details: 10 µM unless noted
[9] = tested on: SK-MEL-28 melanoma; details: 10 µM unless noted
[10] = tested on: LOX IMVI melanoma; details: 10 µM

Row | SMILES | growth [1] | growth [2] | growth [3] | growth [4] | growth [5] | growth [6] | growth [7] | growth [8] | growth [9] | growth [10]
1 | C=C1CCC2C3(C)COC(c4ccc(F)cc4)OC3CCC2(C)C1CC(O)C1=CCOC1=O (stereo not given) | 1.99% (active) | 27.8% | 60.4% | 76.4% | 59.6% | 37.6% | 21.9% | 47.9% | 41.4% | –
2 | COc1ccc(/C=C/c2nc3ccccc3n3c(-c4ccc(Cl)cc4)nnc23)cc1 | 93.3% | 102% | 61.2% | 94.7% | 87.5% | 77.1% | 98.6% | 81.3% | 104% | 88.5%
3 | N=C1N=C(SCc2nc3ccccc3[nH]2)NC(=O)/C1=C/c1ccc(Cl)cc1 | 103% | 108% | 106% | 105% | 105% | 107% | 98.3% | 90.3% | 110% | 91.3%
4 | COc1ccc(NC(=O)[C@@H](N)Cc2ccccc2)cc1C(=O)Nc1cccc(C2CC(=O)c3c(cc(OC)c(OC)c3OC)O2)c1 (stereo not given in full) | 37.7% | 73.4% | 108% | 79% | 60.2% | 38.8% | 46.5% | 49.7% | 73.2% | 25.1%
5 | CC(=O)Oc1ccccc1C(=O)[Se]C(=NC1CCCCC1)NC1CCCCC1 | -73.5% (active) | -60.8% (active) | -63.3% (active) | -94.9% (active) | -87% (active) | -31% (active) | -89.3% (active) | -90.7% (active) | -89.1% (active) | –
6 | COc1ccc(C(=O)/C=C/c2ccc(OCc3ccccc3)c(OC)c2)cc1OC | 9.77% (active) | 15.1% | -15.9% (active) | 14.4% | 10.1% | 37% | 34.9% | 29% | 70.4% | –
7 | Cn1cc(-c2cc3nc(-c4c[nH]c5ccc(Cl)cc45)cc(N)n3n2)c2ccccc21 | -86.2% (active) | -80.7% (active) | -67.5% (active) | -72.3% (active) | -83% (active) | -80.9% (active) | -84.8% (active) | -70.9% (active) | -97.4% (active) | -80.7% (active)
8 | Cc1ccc(NCC(=O)Cn2cc(COc3ccc(C=Nc4cnc5ccccc5c4)cc3)nn2)cc1 | 112% | 116% | 111% | 97.9% | 101% | 106% | 102% | 97.8% | 112% | –
9 | O=[N+]([O-])c1ccc(/C=C/c2nc3ccccc3n3c(=S)[nH]nc23)cc1 | 82.1% | 93.4% | 102% | 78.4% | 76.2% | 65.8% | 61.8% | 63.3% | 82.7% | 91.3%
10 | COc1cc2oc(-c3cccc(C(=O)Nc4ccc(Cl)cc4)c3)cc(=O)c2c(OCC(=O)N[C@@H](Cc2ccccc2)C(=O)O)c1OC | 112% | 112% | 112% | 98.2% | 109% | 97.5% | 96.1% | 97.8% | 95.5% | 83.4%
11 | C=Cn1cc(C(=O)O)c(=O)c2cc(F)c(N3CCN(c4nccc(-c5nccs5)n4)CC3)cc21 | -51.5% (active) | -52% (active) | -23.3% (active) | -0.431% (active) | 5.03% (active) | 8.48% (active) | -47.7% (active) | -84.7% (active) | -38.5% (active) | –
